The subject of the assay is HL-1. In words: protection of cardiomyocytes from stress damage, SAR follow-up, cell-based, panel, H9c2 and HL-1, ATP luminescence, set 2 (AID 651871).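 Further: cells exposed to stressor for 2 h before ATP readout; reference of the scale not given here.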 The note with it: H9c2/HL-1 cardiomyocytes, 2-deoxyglucose stress, with 2-deoxyglucose, run 15, at 19.8 µM (top of the series).

Several values for one entry are separate records, joined by “and”; a condition that tells them apart may be missing. Equal values may be shown once.

`COc1ccc2c(c1OC)C(=O)N1c3ccccc3C(=O)N(Cc3cccc(Cl)c3Cl)C21` (stereo unspecified): the activity (protection/inhibition) is 69.2% and 28.8%.

These data come from PubChem BioAssay AID651871 (Sanford-Burnham Center for Chemical Genomics, 2012).
